Screening results deposited in PubChem BioAssay by Broad Institute.
PGC1a acetyl inh: lowers PGC1a acetylation signal in U2OS cells. 0.17% of 350,000 active. AlphaScreen anti-acetyl-lysine; with virally co-expressed GCN5 acetyltransferase. inhibition, % at 15.6 µM;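 active = every replicate shows inhibition of at least 40%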
PAX8 reporter: inhibitors of PAX8 transcriptional activity in RMG-I cells | 1.2% of 360,000 active | inhibition, % at 12.6 µM | RMG-I TPO-luciferase reporter, SteadyGlo, 24 h | AID 652154;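 active = mean replicate inhibition at least 60% with every replicate also reaching 60%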;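 note: luciferase light reporting Pax8 driven TPO promoter activity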
Env fusion inh: blocks HIV Env-driven cell-cell fusion | HeLa-JRFL Env/CEM21 cell fusion, luciferase | inhibition, % at 12.3 µM | 1.1% of 360,000 active | AID 651610;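 active = mean replicate inhibition score of at least 50 and every replicate individually at or above 50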
INS-1E GSIS act: primary screen for activators of insulin secretion dependent on glucose, INS-1E cells, GLuc reporter luminescence. INS-1E GLuc reporter insulin secretion, 2-3 h. activation, % at 16.6 µM. 0.61% of 370,000 active. AID 743287;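 active = lowest replicate activation of at least 40%, so every replicate reaches that level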
CFTR F508del cor: CFTR F508del correction in bronchial cells. CFBE cells, YFP halide quenching; stimulated with forskolin plus potentiator P3; % fluorescence drop versus neutral controls. activity (quench increase), % at 7.58 µM. 0.36% of 350,000 active;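 active = mean added fluorescence quench of at least 8% versus neutral control, with both replicates also reaching 8%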;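 note: cells transiently co-express mutant CFTR-F508del with the halide-sensitive YFP; corrector assay measuring rescue of mutant channel to the surface after 24 h compound exposure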
EWS-Fli inh: inhibitors of EWS/Fli oncoprotein transcriptional activity; A673 NR0B1-luciferase reporter, viability-normalised; inhibition, % at 12.6 µM; 0.67% of 350,000 active; AID 651661;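 active = mean inhibition of at least 50% after viability correction, with every replicate also passing that limit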;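 note: firefly luciferase signal divided by Alamar Blue viability fluorescence both relative to DMSO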
A number is an active result; i = inactive; ? = inconclusive; nt = not tested or not shown; [ ] = dose if it differs, or a comment. An excerpt weighted towards active compounds, which were near 2.7% of everything screened.

SMILES | PGC1a acetyl inh | PAX8 reporter | Env fusion inh | INS-1E GSIS act | CFTR F508del cor | EWS-Fli inh
COCC(=O)N1C[C@H](C)[C@@H](OC)CN(C)C(=O)c2ccc(NC(=O)c3ccc(F)cc3)cc2OC[C@@H]1C | i | nt | nt | i | i | i
COc1cc(OC)c2c(-c3cccc(-c4ccc(C(F)(F)F)cc4)c3)cc(=O)oc2c1 | i | i | i | i | i | ?
O=C(c1ccccn1)N1CC[C@@H]2[C@@H](CO)Nc3ccc(-c4ccc(F)cc4)cc3[C@@H]21 | i | i | nt | i | i | i
O=C(N[C@@H]1CC[C@@H](CCNS(=O)(=O)c2ccc(F)cc2)O[C@@H]1CO)C1CCCC1 | i | i | i | i | i | i
CCC/C=C/c1ccc(CN2C(C(C)C)C(=O)N(Cc3cn(CC4CCCCC4)nn3)CCS2(=O)=O)cc1 (stereo unspecified) | i | i | 68 | i | i | i
CCCCCCCCCC[n+]1cccc2c3ccccc3ccc21 | i | 81 | 59 | 97 | i | i
COc1ccc(CN2C[C@@H](O)COC[C@H]3O[C@H](CC(=O)NCCN4CCCC4)CC[C@@H]32)cc1 | i | i | i | i | i | i
CN(C)c1ccc(NC(=S)Nc2ccc3c(c2)c(=O)n(C)n3-c2ccc(C(C)(C)C)cc2)cc1 | i | i | 58 | i | i | i
COc1ccc(CN(C)C(=O)CCc2ccc(S(=O)(=O)N3CCCCCC3)cc2)c(OC)c1 | i | i | nt | i | i | i
CCOc1ncccc1C(=O)N1CCN(c2cccc(C)c2C)CC1 | nt | 63 | i | i | i | ?
C[C@@H]1CCCCO[C@H](CN(C)Cc2ccc(Cl)c(Cl)c2)[C@H](C)CN([C@@H](C)CO)C(=O)c2cc(NS(=O)(=O)c3ccccc3)ccc2O1 | i | i | 57[16.7 µM] | i | i | i
Cc1ccc(S(=O)(=O)Nc2ccc3c(c2)C(=O)N([C@H](C)CO)C[C@H](C)[C@@H](CN(C)Cc2ccc(-c4ccccc4)cc2)O3)cc1 | i | nt | nt | i | nt | nt
COc1ccccc1S(=O)(=O)N(C)C[C@H]1Oc2cc(C#CCC3CCCC3)ccc2S(=O)(=O)N([C@@H](C)CO)C[C@@H]1C | i | 82 | i | i | i | i
COc1ccc(S(=O)(=O)Cc2ccc(C(=O)N3CCN(c4cccc(C)c4)C(C)C3)o2)cc1 (stereo unspecified) | i | i | i | i | 9.3 | i
CC(C)C[C@H]1CNC(=S)N1C[C@H]1CCCN1C[C@H](Cc1ccccc1)N1C[C@H](Cc2ccc(O)cc2)N(CC2CCCCCC2)C1=S | i | i | i | nt | i | i
C[C@H]1CN([C@@H](C)CO)C(=O)c2cccc(NS(=O)(=O)c3cccs3)c2O[C@@H]1CN(C)C | i | i | nt | i | i | i
COc1ccc(CCNC(=O)COC(=O)Cn2cnc3ccccc32)cc1OC | nt | i | i | 57 | i | i
C[C@@H]1CCCCO[C@H](CN(C)C(=O)c2ccccc2)[C@@H](C)CN([C@@H](C)CO)C(=O)c2cc(N(C)C)ccc2O1 | i | i | i | i | i | i
CCOC(=O)[C@@H]1[C@@H]2C=C[C@]3(O2)[C@H](C(=O)NCc2ccccc2)N(CCCCCCO)C(=O)[C@@H]13 | i | 109 | i | nt | 10 | i
CCOC(=O)[C@H]1[C@H]2COc3ccc(Br)cc3[C@@H]2N2C(=O)N(c3ccc(F)cc3)C(=O)[C@@]12C | i | i | i | i | i | i
Cc1ccc(C)c(NS(=O)(=O)c2cc(C(=O)Nc3ccccc3-c3ccccc3)ccc2C)c1 | i | nt | 71 | i | nt | nt
CC(=O)C1=C(C)N(Cc2ccc(Cl)cc2)C(=S)NC1c1ccc(Cl)cc1 (stereo unspecified) | nt | i | 60 | i | i | i
CCOC(=O)c1[nH]c2ccc(OC)cc2c1NC(=O)c1ccc2c(c1)OCO2 | i | i | i | nt | nt | nt
C[C@@H]1CN([C@@H](C)CO)C(=O)c2cc(NC(=O)c3ccncc3)ccc2O[C@H]1CN(C)C(=O)Nc1ccc2c(c1)OCO2 | i | nt | nt | i | i | i
COC(=O)COc1cc(OCC(=O)OC)c2c(-c3ccccc3)cc(=O)oc2c1 | nt | i | i | 64.1 | i | i
SMILES | PGC1a acetyl inh | PAX8 reporter | Env fusion inh | INS-1E GSIS act | CFTR F508del cor | EWS-Fli inh
O=C(NNC(=O)c1cccc2ccccc12)c1cccc(F)c1 | i | 87 | nt | nt | i | i
CS(=O)(=O)N1[C@@H]2CN(CC(F)(F)F)C[C@H]1C2c1ccccc1 (stereo partly specified) | nt | nt | nt | i | nt | nt
Cc1cccc(/C=N/NC(=O)CN2CCCCCCC2)c1 | nt | i | i | i | nt | i
COc1cccc(-c2ccc(CC[C@H]3O[C@H]4CC[C@H](CO)O[C@H]4C[C@@H]3NS(C)(=O)=O)cc2)c1 | i | i | nt | nt | i | i
CCc1nc2c(OCc3ccc(S(C)(=O)=O)cc3)cccn2c1N(C)C(=O)c1ccccc1F | 45 | i | i | nt | i | i
Cc1cccc(N2CCN(C(=O)CNC(=O)C3CCCCC3)CC2)c1C | i | i | 56 | i | i | i
COc1ccc(C(=O)/C=C2/C(=O)Nc3ccccc32)c(OC)c1 | nt | i | i | i | i | 59
O=C(C1CCC1)N1CC(=O)N2[C@H](CO)[C@H](c3ccc(-c4ccccc4F)cc3)[C@@H]2C1 | i | i | nt | i | i | i
COc1ccc(NC(=O)Nc2ccc3c(c2)C(=O)N([C@H](C)CO)C[C@H](C)[C@@H](CN(C)CC2CCCCC2)O3)cc1 | i | i | i | i | i | i
Cc1ccc2c(c1)N(C(C)C(=O)NCc1cccs1)C(=O)CO2 (stereo unspecified) | i | i | i | 51.0 | i | i
CN(C)CC#Cc1ccc([C@H]2[C@H](CO)N3CCCCN(C(=O)C4CC4)C[C@@H]23)cc1 | i | i | nt | nt | i | i
C=CCn1c(O)c(N=NC(=O)CNC(=O)c2ccco2)c2ccccc21 | nt | i | i | 42 | nt | i
Cn1c(/C(C#N)=C/c2ccc(-c3ccc(S(N)(=O)=O)cc3)o2)nc2ccccc21 | i | 75.5 | i | i | nt | nt
Cc1ccccc1S(=O)(=O)NCC[C@H]1CC[C@H](NC(=O)C2CCC2)[C@H](CO)O1 | i | i | i | i | i | i
Cc1ccc(S(=O)(=O)N(C)C[C@@H]2Oc3cc(-c4cccc(F)c4)ccc3S(=O)(=O)N([C@@H](C)CO)C[C@@H]2C)cc1 | i | i | i | i | i | i
